# Shown are actives, neighbours in structure and some others; about 3.5% of the full set was active somewhere.
# BoNT-F LC inh: inhibitors of Botulinum neurotoxin F light chain protease; inhibition, % at 10 µM; Multiplex microsphere protease cleavage assay, flow cytometry; 360,000 tested, 0.22% active; AID 588497; in the data active = inhibition above about 35%, passing the limit was not always enough; inconclusive = no clear call, values can overlap the other calls; note: plate controls were buffer without enzyme for full effect and enzyme alone for no effect
# Autofluor counter: counter-screen for toxin protease inhibitors: compound fluorescence | fluorescence intensity (test concentration not listed) | compound autofluorescence counterscreen, microsphere flow cytometry; active compounds read high | 360,000 tested, 3.1% active; in the data active = fluorescence intensity above about 16000; inconclusive = no clear call, values can overlap the other calls
# Anthrax LF prot: anthrax lethal factor protease inhibition; P15917; multiplex microsphere protease cleavage assay, LF; inhibition, % at 10 µM; 360,000 tested, 0.12% active; AID 588501; note: plate controls were buffer without enzyme for full effect and enzyme alone for no effect
# BoNT A protease: BoNT A light chain protease inhibition. inhibition, % at 10 µM. AID 588499. multiplex microsphere protease substrate cleavage, flow cytometry. 360,000 tested, 0.17% active; note: plate controls were buffer without enzyme for full effect and enzyme alone for no effect
# Starred values were filed as active, the others as inactive; u = inconclusive. Cut-off read from the data, not from the text of the source, unless noted: active = inhibition above about 30%; inconclusive = no clear call, values can overlap the other calls; inactive = below that.
SMILES,BoNT-F LC inh,Autofluor counter,Anthrax LF prot,BoNT A protease
CCOc1ccc(S(=O)(=O)N(CC)CC)cc1N,-4.3,3196,3.6,0.7
COc1cccc2cc(-c3nnc(SCC(=O)Nc4cc(C(F)(F)F)ccc4Cl)n3N)oc12,-3.0,23578*,3.0,-2.1
CC[C@H](C)NC(=O)CCCCCn1c(=S)[nH]c2c([nH]c3ccc(OC)cc32)c1=O,-4.5,3316,-2.5,-0.5
CCc1cccc(NC(=O)C2CC2c2ccccc2)c1 (stereo not given),36.0*,4084,9.7,-0.3
Cc1cc(C)c2c(c1)-c1cc(C)nn1C(c1ccc3c(c1)OCO3)N2 (stereo not given),-9.2,24496*,-0.4,u
Cc1ccc(OCC(=O)N2CCN(C3=NS(=O)(=O)c4ccccc43)CC2)cc1,-2.6,20779*,-2.3,-0.4
Cc1cccc(C(=O)NCCc2nnc(SCC(=O)Nc3cccc(C(=O)O)c3)n2C)c1,1.8,4438,0.0,2.5
Cc1ccc(/C=c2\sc3nc(-c4ccccc4Br)nn3c2=O)o1,-15.1,3367,6.6,5.2
Fc1ccc(N2CCN(c3ccc4c(C(F)(F)F)cc(C(F)(F)F)nc4n3)CC2)cc1,3.5,21176*,-3.5,3.8
O=C(NC1(C(F)(F)F)NC(=O)N(Cc2cccnc2)C1=O)c1ccccc1 (stereo not given),-6.5,20881*,-2.2,-4.2
COC(=O)c1c(NC(=O)CC2SCC(C(=O)OC)NC2=O)sc2c1CCCC2 (stereo not given),-4.6,24791*,-0.9,-3.0
COC(=O)/C(C#N)=C\c1c(OC)[nH]c2ccccc12,u,4293,26.2,4.5
COCCN(Cc1ccco1)C(=O)Cn1ncc2c(=O)oc3ccccc3c21,-1.4,4040,0.6,-0.6
COc1ccc(CCNC(=O)Cn2c(=O)n(CCCC(=O)NCc3ccco3)c(=O)c3sccc32)cc1OC,-2.3,5088,-3.1,-0.6
CCCCOC(=O)c1cccc(NC(=O)CCC(=O)O)c1,-1.3,20646*,0.7,u
CCn1cc([N+](=O)[O-])c(C(=O)N2N=C3/C(=C/c4cccs4)CCCC3C2c2cccs2)n1 (stereo not given),-6.1,21392*,-0.3,-5.3
COc1cc2c(cc1OC)CN(C(=O)C1CCN(S(=O)(=O)c3ccccc3F)CC1)CC2,-5.7,4658,1.2,0.5
O=C(CSCc1ccc(F)cc1)N1CCN(c2ccc(F)cc2)CC1,2.4,10897,-1.4,0.9
O=C(Cc1cccs1)N1CCN(c2nc(-c3ccc(Cl)cc3)cs2)CC1,-1.8,21233*,-3.5,u
CC(C)=NNc1nc(-c2ccccc2)cs1,-3.2,2266,-0.4,1.3
Cc1nc(-c2cccnc2)sc1C(=O)Nc1cccc(C(F)(F)F)c1,-3.6,22572*,-5.4,u
Cc1nc2sc(C(c3ccc(Cl)cc3)N3CC(C)OC(C)C3)c(O)n2n1 (stereo not given),35.9*,3430,0.7,1.7
Cc1ccc(S(=O)(=O)N2CC3(C)CN(S(=O)(=O)c4ccc(C)cc4)CC(C)(C2)C3=O)cc1,2.8,22149*,-2.8,2.8
Cc1ccc(N=Cc2cc(Cl)cc(Cl)c2O)nc1,34.6*,2526,-1.3,3.5
C=CCSc1n[nH]c(-c2ccc(OCCCC)cc2)n1,-3.8,16907*,-1.5,-2.1
SMILES,BoNT-F LC inh,Autofluor counter,Anthrax LF prot,BoNT A protease
CCc1nc(SCC(=O)NNC(=O)C(C)C)c2ccccc2n1,u,u,-223.2,u
O=C(CSc1ccc2nnc(-c3ccccc3)n2n1)NCc1ccco1,-1.3,20999*,-5.7,u
Cc1ccccc1C(=O)N1CCC(C(=O)N2CCCc3ccccc32)CC1,-8.5,8256,-5.6,-3.1
CCc1ccc(C(=O)CSc2nc3ccccc3c(=O)[nH]2)cc1,1.2,21509*,-6.0,0.4
COc1ccc(S(=O)(=O)Nc2ccc3c(c2)OCO3)cc1OC,-1.6,18331*,0.1,u
CC(C)(C)OC(=O)N[C@@H](Cc1ccccc1)c1nnc(SCC(=O)c2ccc(Cl)cc2)o1,1.6,19238*,-1.9,2.9
CCCCNC(=O)C1(C)CCN1C(=O)c1cncc(Br)c1 (stereo not given),-3.0,3785,-2.6,-0.1
O=C(O)c1ccc(NC(=O)c2ccc3c(c2)C(=O)N(c2ccccc2)C3=O)cc1,37.8*,3956,0.2,0.1
COc1ccccc1C1(CC(=O)N2CCCCC2)CCOC(C(C)C)C1 (stereo not given),-1.6,16312*,2.8,0.2
Clc1ccc(-c2nnc(-c3ccc(Br)o3)o2)c(Cl)c1,1.9,22190*,0.7,0.9
O=C(CSc1nc2ccccc2c(=O)[nH]1)Nc1ccc(S(=O)(=O)N2CCCC2)cc1,-2.8,16902*,0.8,u
CC(=O)N1c2ccc(S(=O)(=O)N(C)C3CCCCC3)cc2CC1C (stereo not given),1.0,4919,1.1,0.6
Cc1ccccc1-c1nc(C#N)c(N2CCC(C)CC2)o1,-10.7,2860,-2.2,-0.3
O=C(CN1C(=O)NC2(CCOc3ccccc32)C1=O)N1CCCCC1 (stereo not given),6.4,6313,3.1,2.0
Cc1ccc(S(=O)(=O)CCC(=O)OCC(=O)N2CCN(S(=O)(=O)c3ccc(Cl)cc3)CC2)cc1,2.4,5689,0.1,2.3
COc1ccc(NC(=O)CSc2nc3ccc(OC)cc3[nH]2)cc1,3.4,3514,-1.9,-0.4
